High-throughput results from PubChem.
The sample as a whole holds a higher share of hits than the screen did.
Pf Dd2 inh = qHTS Primary assay for Inhibitors of Plasmodium falciparum Dd2 growth in vitro | P. falciparum Dd2 growth, SYBR Green, 72 h | Potency, µM (highest dose often 28.9 µM), inactives show top-dose activity, negative = inhibition, most hits filed as inhibitors | 4.3% of 120,000 active | AID 1347417, 2020; active = well fitted inhibition curve with a large enough effect;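 note: plate controls were DMSO vehicle for no effect and reference drug for full effect; nearly all actives have a fitted effect of over 65% in size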
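Readout: SYBR Green fluorescence, 485 nm excitation, 535 nm emission, after ~16 h lysis at 37C. Before that, Dd2-infected red cells (2.5% hematocrit) grew 72 h with compound, 29 uM top final concentration.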
The depositor's hits bear a star; i = inactive; ! = a repeat was not active; [ ] = dose if it differs, or a comment. Potency is the fitted concentration of half-maximal effect.

SMILES	Pf Dd2 inh
Cc1ccc(CNCc2c(C(=O)O)n(Cc3ccccc3C)c3cc(C)ccc23)cc1	3.16µM*
Cc1nc2scc(CC(=O)N3CCCC3)n2c(=O)c1-c1cc(C)n(-c2ccc(C(C)C)cc2)n1	-10.5%
CN(C)C(=O)c1ccc(-c2cc(NC3CCCC3)nc3[nH]ccc23)o1	8.91µM*
CCCN1CCc2[nH]cnc2C12CCN(C(=O)CC1C=CS(=O)(=O)C1)CC2 (stereo not given)	22.4%
Cn1cc(-c2cc(=O)c3ccnc(-c4cccc5[nH]ccc45)c3o2)cn1	i
Cc1ccccc1Nc1c(-c2c[nH]c3ccccc23)nc2ccc(Cl)cn12	i
CCc1nc2c(c(-c3ccc(O)cc3)n1)CCN(Cc1cccn1C)CC2	8.91µM*
CCNC(=O)N(C1CC1)C1CCOC2(CCN(C(=O)c3ccn(CC)n3)CC2)C1 (stereo not given)	31.8%
CCc1ccc(CNC(=O)CN2C(=O)NC3(CCCCC3)C2=O)cc1	-16.7%
Cc1ccc(S(=O)(=O)c2cn(C)c3cc(N4CCCCC4)c(F)cc3c2=O)cc1	-26.6%
COc1cc(C)c2c(c1C)C[C@H]([C@H](C)C(=O)O)CC2	-12.6%[44.1 µM]
O=C(CCC1CCN(C(=O)[C@H]2C[C@@H]3C=C[C@H]2C3)CC1)N1CCC(Cc2ccccc2)CC1	-11.6%
O=C(Nc1ccc(Cl)cc1F)c1cc(S(=O)(=O)NC2CCCCCC2)ccc1F	i
CCOC(=O)c1nc(Nc2cccc(C)c2)c2ccccc2n1	4.4%
Cc1noc(-c2ccc(N3CCC(CN4CCCC4=O)CC3)nc2)n1	i
Cc1cccc(-c2[nH]ncc2CNC(=O)c2cccc(N(C)C)c2)c1	-28.3%
O=C(Cn1cccc1-c1nc(-c2ccc(F)cc2)no1)NCc1ccc(F)cc1	5.8%
CC1CCCN1c1ncnc2c1CN(c1cccnc1)C(=O)CN2C (stereo not given)	-2.8%[44.1 µM]
Cc1cccc(Nc2nc(-c3ccccc3)nc3ccccc23)c1	-19.7%
N#Cc1ccccc1CN1CCCCCCNC(=O)[C@@H]2C[C@@H](C(=O)N3CCc4ccccc4C3)C[C@@H]21	3.16µM*
CCN(CC)C(=O)CC[C@H]1CNC(=O)[C@@H]2[C@@H](CCN2Cc2csnn2)N1C	3.1%[44.1 µM]
COc1ccc(-c2noc([C@@H]3C[C@H](NCc4ccc(S(C)(=O)=O)cc4)CN3C)n2)cc1	-13.1%
CCc1nc2c(c(-c3ccc(Cl)cc3)n1)CN(C(=O)C1CC1)CC2	-8.2%[44.1 µM]
Cc1ccc(NC(=O)C2CCN(S(=O)(=O)c3ccc4[nH]c5c(c4c3)CCCCC5)CC2)cc1	11.2µM*
COc1ccccc1C(=O)N1CCCC(c2nn(-c3ccc(Cl)cc3)c(=O)[nH]2)C1 (stereo not given)	-29.8%
SMILES	Pf Dd2 inh
N#Cc1ccc(C(=O)Nc2ccc([C@@H](O)[C@H]3COCC(=O)N3CCCc3ccccc3)cc2)cc1	i
COc1ccc(-c2[nH]nc3nc(-c4cc(OC)c(OC)c(OC)c4)cc(C(=O)O)c23)cc1	-15.0%
CC(=O)N1CC2(CCCN2Cc2cccc(C(N)=O)c2)Cc2ccccc21 (stereo not given)	-4.8%
c1cc(-c2n[nH]c(C3CCCCN3)n2)ccn1 (stereo not given)	0.2%
NC(=O)N1CCCC1C(=O)N1CCC(c2cc(Cc3ccccc3)[nH]n2)CC1 (stereo not given)	4.8%
CCCC(=O)NC1CCN(c2ccc(C)cc2)C1=O (stereo not given)	-12.5%
CCc1cccc(NC(=O)c2ccc3c(c2)N(C)C2CCCCCN2C3=O)c1 (stereo not given)	-27.4%
O=C(NCCN1CCCC1)C1Cn2cccc2C(=O)N1Cc1ccccc1 (stereo not given)	i
COCCc1nn2c(=O)cc(COC(=O)c3ccc(Br)cc3)nc2s1	-14.1%
Cc1ccc(C)c(N(C)C(=O)C2CCN(c3ncnc4c3nc3n4CCCCC3)CC2)c1	8.91µM*
COc1cccc(S(=O)(=O)N2CCn3c(nnc3-c3ccncc3)C2)c1	10.2%
COc1ccc(NC(=O)c2cnc3c(c2)N(c2ccccc2OC)CCC3)cn1	6.31µM*
Cc1ccc(C2NC(=O)N(CC(=O)N(C)c3cccc(C)c3)C3=C2C(=O)OC3)cc1 (stereo not given)	-26.5%
CCCCCCN(CCC(=O)NCCC)C(=O)c1ccoc1	-15.8%
CN1CCN(Cc2ccc(Nc3cnc4ccc(N5CCOCC5)nn34)cc2)CC1	-19.8%[44.1 µM]
CSc1ccc(-c2nc(CN3CCOC(CCO)C3)c(C)o2)cc1 (stereo not given)	-10.0%
CCN1C(=O)COC[C@@H]1[C@H](O)c1ccc(NC(=O)COc2ccccc2)cc1	-8.2%[44.1 µM]
CCCC1COCCN1C(=O)c1cccc(CC2CCNCC2)c1 (stereo not given)	-2.2%
CSc1ccc(NC(=O)C2CCN(c3ncccn3)CC2)cc1	i
Cc1noc(C)c1CN1CCNc2cc(-c3ccccc3)ncc2C1	-24.1%[44.1 µM]
COCc1nc(-c2ccc(OC3CCN(S(=O)(=O)c4ccccc4C)C3)cc2)no1 (stereo not given)	20.4%[5.79 µM]
COc1ccc(C(=O)N[C@@H]2CCC[C@@H]2C(=O)NCCC(C)C)cc1	-9.6%
COc1ccccc1CN1CCCc2nc(C)nc(-c3ccc(O)cc3)c2C1	-16.1%
CCOCCCNC(=O)N1CC(Oc2cccc(-c3nc(C)no3)c2)C1	5.1%[5.79 µM]
COc1ccccc1C(=O)N1CCCN(C)c2ccccc21	-12.3%
SMILES	Pf Dd2 inh
NCc1ccccc1-c1cccc(Cl)c1	8.91µM*
OCC1CN(C2CCC2)CC12CCN(Cc1ccc(F)cc1)CC2 (stereo not given)	12.6µM*
CC(C)(C)C(=O)N1CCC2(CC1)C(=O)NCN2Cc1ccc(Cl)cc1	i
CCCCN(CC)C(=O)Cn1ccn2nc3c(c2c1=O)CCCC3	i
CC(C)NC(=O)N(C1CC1)C1CCOC2(CCN(C(=O)c3n[nH]c4ccccc34)CC2)C1 (stereo not given)	-28.3%
Cc1ncc(CO)c2c1Oc1nc(-c3ccc(F)cc3)nc(SCc3ccc(F)cc3Cl)c1C2	63.8%[0.594 µM]
CN(C)C[C@H]1O[C@H](Cc2cc(CN(C)Cc3ccccc3)on2)CC[C@@H]1O	-18.5%[44.1 µM]
CCCn1ccc2sc(C)c(C(=O)NC3CCCC3)c2c1=O	i
COc1ccc(CC(=O)NC2CCCc3c2[nH]c2ccc(F)cc32)cc1OC (stereo not given)	-16.4%
CCOc1ccc(-c2nc3c(c(SCC(=O)Nc4ccccc4C)n2)Cc2ccccc2O3)cc1	-6.2%
c1c[nH]c(-c2nc3ccncc3[nH]2)c1	22.4µM*!
CC1CCCN(C(=O)c2ccc(CSc3nc4ccncc4n3Cc3ccccc3)cc2)C1 (stereo not given)	11.2µM*
O=C(Nc1sc2c(c1C(=O)Nc1ccccc1Cl)CCCC2)c1ccccc1F	3.8%
Cc1ccc(Cn2cc(-c3ccncc3)cc2C(=O)NCC2CC2)cc1	11.2µM*
CN(C)c1ccc(CN2Cc3[nH]cnc3C[C@H]2C(=O)N2CCC(Cc3ccccc3)CC2)cc1	i
CN1C(=O)c2cccn2CC1C(=O)NCCc1c[nH]c2ccccc12 (stereo not given)	i
C#CCNC(=O)c1cc(-c2ccccc2OC)c2cccn2n1	20.9%
Cn1ccc2c(C(=O)NCC3CCC(=O)N3)nc(-c3ccccc3O)cc21 (stereo not given)	i
